# From PubChem BioAssay (NCI)
# About 79,000 compounds went through this panel and 15% of them were active in at least one assay; those are over-represented in the sample as a whole. Values without a mark were called inactive. Active and inactive are the calls of the source. No stated cut-off is given here; in the data, active means growth inhibition above about 70%; inactive means the rest.
# Tests used:
# [1] = NCI Yeast Anticancer Drug Screen. Data for the rad50 strain (AID 155);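 further: 0% = growth of vehicle-only cultures of the same strain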; settings: S. cerevisiae rad50 strain growth inhibition; at 50.0 µM; hits give high values
# Method in brief: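 Relative growth inhibition (compound vs vehicle) was measured in yeast with a defined repair-gene alteration.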
# [2] = NCI Yeast Anticancer Drug Screen. Data for the mec2-1 strain (AID 157); settings: S. cerevisiae mec2-1 strain, at 50.0 µM, hits give high values
# Method in brief: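 mec2-1 yeast strain, carrying an alteration in DNA damage repair or cell cycle control, was exposed to compounds; growth inhibition was measured relative to vehicle-treated controls.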
# [3] = NCI Yeast Anticancer Drug Screen. Data for the sgs1 mgt1 strain (AID 161);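 further: 0% = growth of cultures given vehicle only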; settings: S. cerevisiae sgs1 mgt1 strain, at 50.0 µM, hits give high values
# Method in brief: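 Yeast cells carrying a defined DNA-repair defect were exposed to test compounds. Growth inhibition was measured relative to vehicle-treated controls.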
# [4] = NCI Yeast Anticancer Drug Screen. Data for the cln2 rad14 strain (AID 165);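 further: 0% = growth equal to vehicle treated cultures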; settings: S. cerevisiae cln2 rad14 strain, at 50.0 µM, hits give high values
# Method in brief: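 Yeast carrying cln2 and rad14 alterations (cell cycle control and DNA damage repair) were exposed to compounds. Growth inhibition was measured against vehicle-treated controls.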
# [5] = NCI Yeast Anticancer Drug Screen. Data for the bub3 strain (AID 167); settings: S. cerevisiae bub3 mutant strain, at 50.0 µM, hits give high values
# Method in brief: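 Screening used yeast with an engineered genetic alteration affecting cell cycle control. Compound-exposed cultures were compared with vehicle cultures, and reduced growth was taken as inhibition.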
# [6] = NCI Yeast Anticancer Drug Screen. Data for the mlh1 rad18 strain (AID 175); settings: S. cerevisiae mlh1 rad18 strain growth inhibition; at 50.0 µM; hits give high values
# Method in brief: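 Growth inhibition of the yeast strain was measured after compound exposure and expressed relative to vehicle-treated controls. The strain carries defined defects in DNA damage repair.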
Compound,growth inhibition [1],growth inhibition [2],growth inhibition [3],growth inhibition [4],growth inhibition [5],growth inhibition [6]
O=c1cc(O)cc2n1CCC2,5.15%,4.6%,-11.4%,16.4%,-14.8%,0.35%
NC(CCC(=O)NC(CSSCCCCS(=O)O)C(=O)NCC(=O)O)C(=O)O (stereo not given),-1.65%,-8.2%,11.3%,-10.2%,14.2%,1.4%
CC1=C(C(=O)NCc2ccccc2)C(/C=C/c2ccccc2)C(C(=O)NCc2ccccc2)=C(C)N1,46%,16.1%,23.7%,-22.1%,4.55%,34.3%
CC(C)(C)OC(=O)NCCNC(=O)OCc1ccccc1,4.25%,-12.2%,-16.7%,4.45%,-3.5%,-0.25%
O=C1OC(=O)C2C1N=NC2(c1ccccc1)c1ccccc1 (stereo not given),47.3%,26%,22.1%,-19.3%,-1.15%,39.8%
C/C(CC(=O)c1ccccc1)=C1\C(=O)NN(c2ccccc2)C1=O,60.5%,47.5%,67.7%,56.9%,64.6%,60.1%
CC(=O)Nc1c(C)ncn(-c2ccccc2)c1=O,-36.9%,-19.9%,-2.95%,-28.4%,-2.75%,-11.2%
Cc1cc2c(C(C)C)c(O)c(O)c(C=Nc3ccccc3)c2c(O)c1-c1c(C)cc2c(C(C)C)c(O)c(O)c(C=Nc3ccccc3)c2c1O,1.45%,34%,49.6%,-23%,-2.3%,52.8%
CCN(CC)Cc1ccc([NH-])c([NH-])c1.CCN(CC)Cc1ccc([NH-])c([NH-])c1.[Cl][Pt+2][Cl].[Cl][Pt+2][Cl].[Cl][Pt+2][Cl],27.4%,36.6%,35.6%,25.6%,29.2%,48.5%
Cn1cnc([N+](=O)[O-])c1Sc1ccncc1S(N)(=O)=O,-5.65%,-14.4%,0.2%,2.1%,6.5%,-9.15%
O=C1N=C2SC(=S)NC(=S)N2NC12c1ccccc1-c1ccccc12,30.1%,-11.4%,31%,10.5%,16.4%,19.6%
CCCCCCCCCCCCCCCCc1c(C(=O)OC)nc(NN)[nH]c1=O,-6.3%,5.2%,-26.5%,-2.85%,2.1%,-12.8%
Cc1cc(C)n(C2=NCCN2)n1,-26.1%,-33.7%,-14.1%,-33.2%,4.2%,-17.6%
CCCCCC[N+]12CC=C3COC(=O)C(C)(O)C(C)(O)C(C)C(=O)OC(CC1)C32 (stereo not given),0.7%,-6.15%,-0.25%,13.7%,-3.35%,7.85%
CCCC(=O)OCc1ccc(Cl)cc1,24.6%,12.8%,6.9%,5.15%,6.55%,3.35%
CCOC(=O)NC(C(N)=O)C(N)=O,-0.3%,15.8%,-1.6%,-44%,-13.3%,-2.45%
COC(=O)C1CCCCC1C(=O)OC (stereo not given),-11.1%,-14%,0.85%,-16.6%,-5.3%,6%
CCCCOCCOC(=O)Nc1cccc(Cl)c1,35%,30.7%,51.1%,-11.6%,-0.3%,2.15%
CC(C)(C)N=Cc1ccccc1[O-].CC(C)(C)N=Cc1ccccc1[O-].[Co+2],4%,7.9%,-14.5%,0.25%,3.6%,-5.85%
CN1C(=O)NC(C)(CCOCc2ccccc2)C1=O (stereo not given),8.85%,0.45%,0.25%,-1.25%,6.65%,8.65%

Compound,growth inhibition [1],growth inhibition [2],growth inhibition [3],growth inhibition [4],growth inhibition [5],growth inhibition [6]
CC(NC(=O)c1ccccc1)C(=O)O (stereo not given),25.4%,-6.4%,-26.6%,-24.2%,0.6%,27.7%
CCCCCCCCCCCCCCCCOc1ccc(-c2cc(=O)n(C)n2C)cc1OC,-14.1%,-27.2%,-9.3%,-0.15%,-8.55%,-16.2%
OCC1C2C=CC1CC2 (stereo not given),-1.4%,-1.8%,15.2%,-0.85%,11.7%,-2.7%
NCC(=O)c1cc2ccccc2[n+]([O-])c1,1.6%,-4.45%,1.8%,-51.2%,-8.5%,-14.4%
CCN(CC)C(=S)N/N=C/c1ccccn1,89.5% (active),92% (active),91% (active),89.2% (active),89.8% (active),90.3% (active)
COc1ccc(C2SC(N)=Nc3c2c(C)nn3C(=O)c2ccccc2O)cc1 (stereo not given),15.9%,10.1%,40.5%,5.85%,49.1%,29.4%
COC(=O)C1CCCN1C(=O)C(C)=O (stereo not given),16.9%,10.4%,-4.85%,-40.5%,5.4%,-5.45%
CCCCCCCCCCCCCCCCN(O)C(=O)c1cnc[nH]1,29.8%,26.6%,30.2%,25.4%,11.1%,22.6%
CN(C)c1ccc(C(=O)C2CCCCC2)cc1,29.1%,7.5%,13.6%,-4.8%,-5.2%,21.8%
O=C(O)COCC(=O)N(CCOCCN(Cc1ccccc1)C(=O)COCC(=O)O)Cc1ccccc1,-18.4%,0.75%,7.25%,26.6%,0.7%,4.1%
COC(=O)/C(C)=C/C=C/C(OC)C(OC(N)=O)/C(C)=C/C(C)C(O)C(CC(C)CC1=C(N)C(=O)C=C(N)C1=O)OC (stereo not given),9.4%,10.3%,-6.8%,46.9%,5.9%,-18%
COc1ccccc1NC(=O)C1=C(C)NC(C)=C(C(=O)Nc2ccccc2OC)C1c1ccco1,-4.8%,-8.65%,20.4%,4.3%,29.4%,-11.9%
C/C(=C/CCl)[N+](=O)[O-],36.4%,-10.4%,-4.95%,-7.35%,-8.95%,14.1%
O=C(C(=O)c1cccc(Cl)c1)c1ccccc1,21.4%,24.6%,5%,2.85%,-15.2%,-5.45%
O=S(=O)(CS(=O)(=O)Nc1ccccc1)Nc1ccccc1,21.1%,26.9%,21.7%,-4.45%,11.3%,21.3%
CCSc1nc(C)cc(=O)[nH]1,28%,-1.35%,9.6%,6.15%,13.2%,27.9%
C=C(C)c1ccc(B2Nc3ccccc3N2)cc1,53.6%,30.2%,45.6%,18.8%,40.8%,58.5%
O=C1C=C/C(=N\N=C(c2ccccc2)c2ccccc2)O1,-38.1%,-67.8%,-49.6%,7.45%,-42.7%,-28.2%
COc1cc2c(c(OC)c1OC)-c1cccc(=O)cc1C(NC(C)=O)CC2 (stereo not given),-3.65%,-14.2%,-3.35%,8.9%,-2.2%,21.1%
O=c1c(=[n+]2ccc(=C([O-])c3ccccc3)cc2)/c(=N/S(=O)(=O)c2ccccc2)c(=O)c2ccccc12,19.2%,33.1%,39.8%,7%,12.8%,26.4%
